# From ChEMBL document CHEMBL3988442, “University of Dundee, Small-Polar-MMV Screening Library” (2021)
# Biological target: T1, Aspartate--tRNA(Asp/Asn) ligase (Mycobacterium tuberculosis (strain ATCC 25618 / H37Rv)) (UniProt P9WFW3)
# T1 sequence (whole entry): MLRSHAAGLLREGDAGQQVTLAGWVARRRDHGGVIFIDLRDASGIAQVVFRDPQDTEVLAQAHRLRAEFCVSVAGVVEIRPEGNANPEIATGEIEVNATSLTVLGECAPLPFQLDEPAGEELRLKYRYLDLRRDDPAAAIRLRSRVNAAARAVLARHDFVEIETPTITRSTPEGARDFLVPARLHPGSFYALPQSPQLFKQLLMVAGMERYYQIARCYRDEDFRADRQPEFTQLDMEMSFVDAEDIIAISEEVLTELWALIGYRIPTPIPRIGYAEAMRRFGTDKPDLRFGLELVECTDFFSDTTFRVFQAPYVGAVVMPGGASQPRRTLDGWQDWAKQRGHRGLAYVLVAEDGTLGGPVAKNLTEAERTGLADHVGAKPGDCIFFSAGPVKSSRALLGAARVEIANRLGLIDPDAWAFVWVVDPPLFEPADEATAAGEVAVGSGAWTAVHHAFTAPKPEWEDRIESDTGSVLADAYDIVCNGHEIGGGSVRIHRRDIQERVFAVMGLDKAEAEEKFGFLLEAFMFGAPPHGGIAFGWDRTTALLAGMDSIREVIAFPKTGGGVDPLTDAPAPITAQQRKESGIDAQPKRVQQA
# Experiment: Assay for Asp RNA synthetase-1 from Mycobacterium tuberculosis
# Type: functional
# Set-up: scale not given: in the data most compounds retested in dose-response had high values
# Details: 30 µM
row,SMILES,Percent Effect
1,CCc1cccc(N2CCC(NC(=O)c3cc[nH]n3)CC2)c1,7.15%
2,Cc1noc(C(C)C)c1C(=O)NCC(c1cccc(F)c1)N(C)C (stereo not given),-4.05%
3,CCCc1cc(=O)n(CC(N)=O)c(-n2nc(C)cc2C)n1,3.6%
4,Cc1ccc2c(ccn2CC(=O)NC[C@@H]2CCCN3CCCC[C@H]23)c1,2.12%
5,Cc1ccc(C(=O)N2CCC3(CCC(=O)N(CC(N)=O)C3)CC2)c(O)c1,-0.585%
6,CC(COc1ccccc1)NCc1nc(-c2cccnc2)no1 (stereo not given),-2.31%
7,Cc1cc(CN2CC[C@H]3C[C@H](C(=O)N4CCC(C)CC4)O[C@H]3C2)no1,1.91%
8,Cc1cnn(CC2CCCN2CCCc2nc3ccccc3o2)c1 (stereo not given),1.34%
9,O=C(NCc1nnc2ccccn12)N1CCc2sccc2C1,-2.69%
10,Cc1nn(C)c(Cl)c1C1CCCN1C(=O)c1nccnc1N (stereo not given),-0.929%
11,c1ccc(-c2nccc(CNCC3CCCN3c3cccnn3)n2)cc1 (stereo not given),0.1%
12,COCC(=O)N1CC[C@@H](N2CCOCC2)[C@@H]1Cc1ccccc1,9.38%
13,CCCc1nc(CN2CCCC2Cn2cncn2)cs1 (stereo not given),-4.65%
14,Cc1cc(N2CCN(Cc3nccn3C)CC2)cc(C)n1,2.09%
15,COC(=O)C1CCN(c2cncc(-n3nc(C)cc3C)n2)CC1,8.26%
16,Cn1cccc1CNC(=O)CCCc1nnc2ccccn12,1.36%
17,CC(Cc1ccco1)NC(=O)Nc1ccc(S(C)(=O)=O)nc1 (stereo not given),1.12%
18,Cc1nc2c(c(N3CC=CC3)n1)CCN(Cc1ccoc1)CC2,-8.35%
19,Nc1ncc2c(n1)CN(C1CCCC1)C2=O,6.87%
20,CCCN(C(=O)COC)c1nc2c(s1)CCc1c-2cnn1C,-1.78%
